ELG1 DNA repair: inhibitors of ELG1-dependent DNA repair in HEK293T cells; HEK293T ELG1-luciferase reporter, luminescence, 16 h; DNA damage induced by 5-fluorouridine; Potency, µM (top dose mostly 46.1 µM), without a hit: at the top dose activity change, negative = inhibition, actives largely listed as inhibitors; actives 2.3% (n = 330,000); AID 504467; also: % is scaled to controls: 0 for no effect and ±100 for the full control effect; nearly all actives have a fitted effect of over 55% in size
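Quantitative HTS, concentration-response format. 2,000 cells/well co-treated with 5-fluorouridine and compound, 16 hr in 5% CO2 at 37 °C; ONE-Glo luminescence read after 30 min.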
KB-3-1 cytotox: kills parental KB-3-1 adenocarcinoma cells. KB-3-1 viability, CellTiter-Glo ATP luminescence, 72 h. actives 1.4% (n = 400,000). AID 1347075. Potency, µM (titrated, usually from 46.1 µM), most hits filed as cytotoxic; also: % is scaled to controls: 0 for no effect and ±100 for the full control effect; nearly all actives have a fitted effect of over 60% in size
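Cytotoxicity measured as CellTiter-Glo luminescence after 72 h at 37 C. Compound titrations were pinned onto drug-naive KB-3-1 parental adenocarcinoma cells grown in DMEM with 10% FBS, and normalized data fitted to concentration-response curves.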
KB-V1 MDR tox: KB-V1 MDR subline cytotoxicity; KB-V1 MDR cells viability, CellTiter-Glo, 72 h; Potency, µM (top dose mostly 46.1 µM), usual class: cytotoxic; actives 3.4% (n = 400,000); AID 1347076; also: % is scaled to controls: 0 for no effect and ±100 for the full control effect; nearly all actives have a fitted effect of over 60% in size
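KB-V1, DMEM (no phenol red) + 10% FBS; cpd pin-transferred, titration series; 72 h, 37 degrees C; CellTiter-Glo, luminescence. Data normalized, curve-fit.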
SW480 rerep: induces DNA re-replication in SW480 colon adenocarcinoma cells; SW480 DNA re-replication, Hoechst DNA content imaging, 48 h; Potency, µM (doses to about 46.1 µM), for inactives: at the top dose re-replication activation, actives largely listed as activators; actives 1.8% (n = 340,000); AID 624297; also: % of control where 0% means no effect; nearly all actives have a fitted effect of over 55% in size
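Image-based read-out: total Hoechst fluorescence of nuclei (405 nm excitation, 500-530 nm emission), with hits raising the fraction of high-intensity nuclei. SW480 colon cells incubated 48 hr with compounds at 37 C.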
MCF10A rerep: DNA re-replication induction in MCF 10a cells | actives 2.9% (n = 350,000) | Potency, µM (series often up to 46.1 µM), inactives show at the highest dose activity, positive = re-replication, most hits filed as activators | AID 624296 | MCF 10A DNA re-replication, Hoechst nuclear intensity, 48 h; also: % of control where 0% means no effect; nearly all actives have a fitted effect of over 50% in size
The depositor's hits bear a star; i = inactive; ? = inconclusive; · = not tested or not shown; ! = not confirmed by another sample; [ ] = remark or other dose. Sampled rows, rich in hits. Any-hit rate of the full collection: about 8.1%. Calls follow the shape of the dose curve; as a rule, active = well fitted curve in the direction sought with a large enough effect; inconclusive = small, poorly fitted or top-dose-only effect, or another doubt; inactive = no such curve, though single readings can be large; an effect the other way counts as inactive or inconclusive. Potency is read from the fitted curve at half-maximal effect.

SMILES	ELG1 DNA repair	KB-3-1 cytotox	KB-V1 MDR tox	SW480 rerep	MCF10A rerep
O=C(Nc1nc2n(n1)C(c1ccc(Cl)cc1)C=C(c1ccccc1)N2)c1ccco1 (configuration not stated)	·	i	i	·	·
O=c1c2ccccc2nnn1CSc1ccccc1	?	i	i	1%	0%
Cc1ccc(NC(=O)Nc2ccc(F)c(Cl)c2)cc1	?	i	i	-3%	1%
CN(C)C(=O)/C(=C\c1ccc(-c2cccc([N+](=O)[O-])c2)o1)NC(=O)c1ccccc1	21µM*	i	i	-8%	14%
CCOC(=O)C1CCN(C(=O)C2CCN(C3=NS(=O)(=O)C(c4ccc(C)cc4)=C3CC)CC2)CC1	·	i	i	·	·
CCc1ccc2[nH]c(=O)c(CN(Cc3ccccc3OC)C(=O)Nc3ccccc3OC)cc2c1	23µM*	?	i	7%	?
O=C(CN1CCN(S(=O)(=O)c2ccc3ccccc3c2)CC1)Nc1ccc2c(c1)CCC2	?	i	18µM*	22%	11%
Clc1ccccc1-c1nnc2sc(C3COc4ccccc4O3)nn12 (configuration not stated)	6%	i	16µM*	0%	-3%
COc1ccc(Cc2noc(CN3CCCC(C(=O)c4cccs4)C3)n2)cc1OC (configuration not stated)	18µM*	i	?	31%	-9%
Cc1ccc(-c2ccc(=O)n(CC(=O)Nc3ccc4c(c3)OCCO4)n2)cc1	-1%	i	i	-23%	?
COCCn1c(SCC(=O)N2CC(C)OC(C)C2)nc2c([nH]c3ccccc32)c1=O (configuration not stated)	-9%	i	i	1%	9%
Cc1ccc2c(c1)c1c3n2CCN(CCC#N)C3CCC1 (configuration not stated)	·	i	18µM*	·	·
COc1ccc(Br)cc1C(=O)Nc1cccc(NC(=O)c2ccco2)c1	21µM*	i	9.2µM*	-9%	5%
Cc1oc2c(c1C(=O)N1CCC(C)CC1)C(=O)c1ccccc1C2=O	?	21µM*	18µM*	12µM*	18%
CC(C)C1C(=O)N(Cc2cn(CC3CCCCC3)nn2)CCS(=O)(=O)N1Cc1ccc(-c2ccc(F)nc2)cc1 (configuration not stated)	·	16µM*	?	·	·
COc1cc(/C=N/Nc2nc(=O)[nH]nc2C)ccc1O	-20%	i	i	15µM*	?
CN(C)c1ccc(-c2ccnc3c2CC(C)(C(=O)Nc2ccccc2)O3)cc1 (configuration not stated)	·	i	i	·	·
O=C1NC(Cc2ccc(O)cc2)c2nc3ccccc3c(=O)n2-c2cc(Cl)ccc21 (configuration not stated)	12%	·	·	·	·
CCC(=O)Nc1nc(CC(=O)Nc2ccccc2)cs1	-4%	i	26µM*	-2%	6%
Cc1ccc(S(=O)(=O)c2nc(S(=O)(=O)c3ccccc3)sc2N2CCN(C)CC2)cc1	?	?	?	36%	23µM*
O=C(NCc1cccnc1)/C(=C\c1ccc(-c2ccc(Br)cc2)o1)S(=O)(=O)c1ccccc1	21µM*	?	7.3µM*	15µM*	7.3µM*
CCOc1ccccc1C=C1SC(=S)NC1=O	·	i	i	10%	18µM*
CN(C)C(=O)c1ccc(NC(=O)c2cccc(-n3cnnn3)c2)cc1	·	i	i	·	·
COc1ccc(S(=O)(=O)N2CCOCC2)cc1NC(=O)COc1cccnc1[N+](=O)[O-]	?	i	i	-9%	0.58µM*
CC(C)SC1=NC(C)(C)C=C(/C=C/c2ccc(Cl)cc2Cl)N1	-20%	?	i	?	8.2µM*
SMILES	ELG1 DNA repair	KB-3-1 cytotox	KB-V1 MDR tox	SW480 rerep	MCF10A rerep
Fc1cc(F)c2ncc3c(-c4ccccc4)nn(-c4cccc(Cl)c4)c3c2c1	·	i	?	·	·
CC1=CC(C)(C)N(C(=O)CSc2nnc(C)s2)c2ccc(C)cc21	0%	i	?	-1%	1%
O=C(CSc1nnc(-c2cccnc2)n1C1CCCCC1)NC1CCCCC1	-2%	i	18µM*	-9%	3%
Fc1ccc(/C=C2\CCCC3=C2Nc2ncnn2C3c2ccc(F)cc2)cc1 (configuration not stated)	4.6µM*	21µM*	?	23µM*	5.8µM*
Cc1cc2nc(-c3cccc(Br)c3)c(CC3CCCCC3)n2c(C)c1Br	·	i	i	·	·
CC(C)(C)/C(O)=C(/C#N)c1nc2ccccc2[nH]1	23µM*	i	?	15%	?
N/C(=N\OC(=O)C12CC3CC(CC(C3)C1)C2)c1ccncc1	?	i	i	-8%	?
Cc1nc(OCC(=O)c2ccc(Cl)cc2)c(C#N)c2c1COC(C)(C)C2	?	i	i	21µM*	4.6µM*
COc1cc(/C=N\Nc2ccc([N+](=O)[O-])cc2)ccc1OCC(=O)Nc1ccc(C)c(C)c1	?	?	i	21µM*	5.8µM*
Cc1cccc(C(O)c2ncc(-c3ccccc3F)[nH]2)c1C (configuration not stated)	·	i	?	·	·
COc1cccc(CNC(=O)Cc2ccc(-n3c(=O)[nH]c4ccccc4c3=O)cc2)c1	-13%	4.1µM*	?	?	?
CC(C)C[C@@H](N)C(=O)O	·	·	·	1%	-3%
O=C(NCC(=O)N1CCN(C/C=C/c2ccccc2)CC1)c1ccc(Br)cc1	21µM*	i	?	-21%	-5%
O=C(N/N=C/c1cc([N+](=O)[O-])ccc1O)c1cccc(NC(=O)c2cccc(Cl)c2)c1	?	i	i	2.3µM*	-14%
C[C@@H]1CN([C@@H](C)CO)C(=O)CCCn2cc(nn2)CO[C@H]1CN(C)S(=O)(=O)c1ccc(Cl)cc1	·	i	i	·	·
CCOC(=O)/C=C1\CN(Cc2cc(OC)c(OC)c(OC)c2)S(=O)(=O)c2ccccc21	?	?	10µM*!	1%	?
COc1ccccc1-c1nn(-c2ccccc2)cc1C(=O)NCC(c1ccco1)N1CCCC1 (configuration not stated)	-18%	i	i	-7%	15%
CCNC(=O)c1c(O)c2ccccc2[nH]c1=O	-3%	i	i	10%	6.5µM*
N#C/C(=C(/O)c1ccc([N+](=O)[O-])o1)c1nc2ccccc2[nH]1	?	?	?	?	3.3µM*
C=C[C@]1(C)C=C2C(=O)[C@@]3(O)OC(=O)[C@@]4(CCCC(C)(C)[C@H]34)[C@@]2(O)CC1	·	4.6µM*	?	·	·
CCCCc1c(-c2ccccc2F)ncn1CCc1ccccc1OC	·	?	15µM*	·	·

Assay outcomes: PubChem, National Center for Advancing Translational Sciences (NCATS)
